# Test results reported in PubChem BioAssay AID588519 (ICCB-Longwood Screening Facility, Harvard Medical School, 2011).
# In all, about 150,000 compounds went through this assay and about 1,000 (0.67%) were called active. Rule as the data show it: active = % elongation below about 90%; inactive = the rest, inconclusive results apart. This excerpt belongs to a sample that is enriched for actives.
# Molecular target: Genome polyprotein (Poliovirus type 1 (strain Mahoney)) (UniProt P03300)
# Experiment: poliovirus RdRp elongation inhibitors, primary screen, biochemical, fluorescence polarization, total intensity (AID 588519); as to z-score: compound at 16.7 µg/mL
# Settings: poliovirus polymerase elongation, stronger effect = lower value; for % elongation: compound at 16.7 µg/mL; for z-score: measured here: FP z-score
# [1] = measured here: total intensity read-out
# Sequence of Genome polyprotein (Poliovirus type 1 (strain Mahoney)) (P03300 1749-2209 limits assumed): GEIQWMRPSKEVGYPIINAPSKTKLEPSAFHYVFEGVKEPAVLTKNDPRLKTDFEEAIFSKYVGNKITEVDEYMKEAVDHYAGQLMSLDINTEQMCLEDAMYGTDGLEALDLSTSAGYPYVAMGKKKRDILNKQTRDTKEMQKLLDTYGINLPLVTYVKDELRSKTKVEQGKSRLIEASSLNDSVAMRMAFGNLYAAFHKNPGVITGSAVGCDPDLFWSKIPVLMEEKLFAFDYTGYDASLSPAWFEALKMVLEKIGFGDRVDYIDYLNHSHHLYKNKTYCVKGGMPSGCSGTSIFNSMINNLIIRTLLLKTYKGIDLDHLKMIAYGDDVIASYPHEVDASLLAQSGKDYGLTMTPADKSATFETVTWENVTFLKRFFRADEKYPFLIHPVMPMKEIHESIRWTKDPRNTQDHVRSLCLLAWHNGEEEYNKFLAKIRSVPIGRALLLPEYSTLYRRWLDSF
SMILES,% elongation,z-score,% elongation [1] [%]
COc1ccc(Cl)cc1N(C)C(=O)c1cc2c(=O)oc3ccc(C)cc3c2s1,107% (inactive),0.4,113
CC(=O)OC[C@H]1O[C@@H](NC(=S)NN)[C@H](OC(C)=O)[C@@H](OC(C)=O)[C@@H]1OC(C)=O,103% (inactive),0.3,96
O=C(Nc1cccc(Cl)c1)N1CCC(n2nnc3cc(F)ccc32)CC1,102% (inactive),0.2,100
CCn1c(C(C)C)n[nH]c1=S,103% (inactive),0.6,102
Nc1nnc(-c2ccc(Cn3c(-c4cncs4)nc4ccccc43)cc2)s1,63% (active),-5.6,75
CCOc1ccc(NC(=O)c2c(NC(=O)Cc3ccccc3)sc3c2CCCCC3)cc1,75% (active),-5,78
COc1ccc(NC(=S)N2CCCCC2)cc1,100% (inactive),-0.3,108
CCOc1ccccc1N(CC)C(=O)Nc1cn(C)c(=O)c2ccccc12,103% (inactive),-0.7,104
O=C(CSc1nnnn1-c1ccccc1)NCCC12CC3CC(CC(C3)C1)C2,102% (inactive),-0.1,107
CCOC(=O)c1c(NC(=O)c2cc(-n3cnnc3)ccc2Cl)sc2c1CCCC2,99% (inactive),-0.5,100
O=C(CCC(=O)c1ccccc1)c1ccccc1,100% (inactive),0.1,102
COc1ccc(CN2CNc3c(c(C)nn3-c3ccccc3)C2)cc1,100% (inactive),-1,106
Cn1cccc1C(=O)Nc1nccs1,111% (inactive),0.9,116
CCOCCCNC(=O)c1c(NC(=O)Cc2coc3ccc(C)cc23)sc2c1CCC2,116% (inactive),0.1,114
CCOC(=O)c1c(N)sc2c1CCCS2,64% (active),-3.9,74
CC(=O)Nc1ccc(NC(=O)C(C)OC(=O)Cc2c[nH]c3ccccc23)cc1 (centres undefined),105% (inactive),0,108
CCC(=O)c1ccc(OCC(=O)NC2CCCCC2C)cc1 (centres undefined),101% (inactive),-0.4,93
O=C(CSc1nnc2ccccn12)c1ccccc1,101% (inactive),0.1,103
OC1CCN(C(=S)Nc2ccccc2)CC1,101% (inactive),0,100
CCc1c(C)sc(NC(=O)c2cccs2)c1C(N)=O,74% (active),-2.8,79
CCSc1nnc(NC(=O)c2ccc(C)c(S(=O)(=O)N(CC)CC)c2)s1,100% (inactive),-0.5,98
CCOC(=O)c1cnc2c(C)cc(C)cc2c1Nc1ccc(N2CCOCC2)cc1,107% (inactive),0.5,110
Cc1ccc(CSc2oc(-c3cccs3)nc2S(=O)(=O)c2ccc(C)cc2)cc1,108% (inactive),0.8,109
COc1ccc(Cc2nnc(SCC(=O)Nc3ccc(S(=O)(=O)N4CCCCCC4)cc3)o2)cc1,104% (inactive),0.4,102
O=C(O)CCCN1C(=O)/C(=C2\SC(=S)N(CCCC(=O)O)C2=O)SC1=S,88% (active),-4.7,86

SMILES,% elongation,z-score,% elongation [1] [%]
O=C(ON1C(=O)CCC1=O)c1ccccc1,80% (active),-2.1,89
CCN(CC)C(=O)C1Sc2nnc(-c3ccccc3)n2NC1c1ccccc1 (centres undefined),101% (inactive),0.1,102
COc1ccc(C/C(C#N)=C/N2CCN(c3ccccc3F)CC2)cc1,102% (inactive),0.1,107
O=C(CN1CCN(S(=O)(=O)c2ccc3[nH]c(=O)[nH]c3c2)CC1)N1CCCCCC1,86% (active),-1.1,93
Cc1ccc(O)c(NC(=O)c2cccs2)c1,99% (inactive),-0.7,108
CN1CCc2c(c(S)[nH]c(=S)c2C#N)C1,-17% (active),-18.2,48
CC(C)NC(=O)CCc1c[nH]c2ccccc12,62% (active),-4.7,68
Cc1ccc(C)c(NC(=O)C(c2ccccc2)N2CCCCC2C(N)=O)c1 (centres undefined),97% (inactive),-0.5,103
O=C(CCc1ccccc1)NCC1COC2(CCCCC2)O1 (centres undefined),106% (inactive),0.3,112
N#Cc1ccc(COC(=O)Cc2noc3ccccc23)cc1,109% (inactive),0.7,104
CC(=O)Nc1ccccc1NC(=O)CN(C)S(=O)(=O)c1ccccc1,100% (inactive),0,103
Cc1cccc(OCCOc2ccc(Br)cc2/C=C2\SC(=S)NC2=O)c1,101% (inactive),-0.2,104
NC[C@@H]1O[C@H](O[C@@H]2[C@@H](CO)OC(O[C@@H]3[C@@H](O)[C@H](N)C[C@H](N)[C@H]3OC3O[C@H](CN)[C@@H](O)[C@H](O)[C@H]3N)[C@@H]2O)[C@H](N)[C@@H](O)[C@@H]1O (some centres undefined),87% (active),-1.4,78
COC(=O)c1c(NC(=O)CCCOc2ccccc2)sc2c1CCC(C)C2 (centres undefined),105% (inactive),0.2,112
O=C(COC(=O)c1cc(=O)[nH]c2ccccc12)NCc1ccco1,107% (inactive),0.6,101
CCOc1ccc(N2CC(c3nc4ccccc4n3CCOc3ccc(OC)cc3)CC2=O)cc1 (centres undefined),111% (inactive),0.9,107
CCCCCC(=O)Nc1cc(-c2nc3cc(C)cc(C)c3o2)ccc1C,103% (inactive),0.3,102
CCOC(=O)c1c(C)c(-c2ccccc2)n(CC(=O)N2CCN(c3ccccn3)CC2)c1C,99% (inactive),-0.8,104
Cc1ccc(Cn2nc(C)c(/C=C/C(=O)OCc3nc4ccccc4c(=O)n3CC#N)c2C)cc1,108% (inactive),0.9,119
COc1ccc(S(=O)(=O)NCCSc2nnnn2-c2ccccc2)cc1,75% (active),-7.9,73
CCC(Cc1ccccc1)NC(=O)c1ccco1 (centres undefined),99% (inactive),-0.3,100
Cc1cc(C)c(C(N)=O)c(SCC(=O)Nc2c(C)n(C)n(-c3ccccc3)c2=O)n1,103% (inactive),0.1,97
CS(=O)(=O)Nc1ccc2c(c1)COC2=O,102% (inactive),0,102
Cc1cc(SCc2ccccc2)nc2ccccc12,103% (inactive),0.4,102
CCOc1ccc(OCC(=O)OC(C)C(=O)Nc2ncc(Cl)cc2Cl)cc1 (centres undefined),106% (inactive),0.3,97

SMILES,% elongation,z-score,% elongation [1] [%]
CCOC(=O)c1sc(NC(=O)/C=C/c2ccc(C(C)C)cc2)c(C(=O)OCC)c1C,105% (inactive),0.3,109
Cc1ccc(N2C(=O)NC(=O)/C(=C\c3ccco3)C2=O)c(C)c1,99% (inactive),-0.2,97
CC(C)c1n[nH]c(=S)n1N,62% (active),-2.9,68
O=c1ccc(-c2ccc(S(=O)(=O)N3CCc4ccccc43)o2)n[nH]1,102% (inactive),0.6,108
COc1cc(NC(=O)CN2CCN(S(=O)(=O)c3ccc(Br)cc3)CC2)cc(OC)c1,114% (inactive),1.5,102
Cc1ccc(NC(=O)CC(=O)Nc2ccc(C)cc2)cc1,106% (inactive),0.3,102
Cc1cc(C(=O)COC(=O)c2ccc(S(=O)(=O)NCc3ccco3)cc2)c(C)n1C,101% (inactive),-0.2,100
Nn1c(SCC(=O)Nc2ccc(S(=O)(=O)N3CCCC3)cc2)nnc1-c1ccccc1,76% (active),-5.5,80
CCOC(=O)C(C(=O)c1ccccc1)C1(O)C(=O)c2ccccc2C1=O (centres undefined),46% (active),-6.9,56
CN(Cc1ccccc1)C(=O)Cn1cnc(S(=O)(=O)N2CCCC2)c1,103% (inactive),1,101
CCOc1ccc(S(=O)(=O)NCCSc2ccccc2)cc1,100% (inactive),-0.1,103
N#CCCn1c(SCC(=O)NCCSc2ccc(Cl)cc2)nc2ccccc21,101% (inactive),-0.2,104
COCCNC(=O)N1c2ccccc2Sc2ccccc21,103% (inactive),0.4,100
C=C(C)CNC(=S)NN,83% (active),-1.3,86
O=C(NN=c1c(=O)c2ccccc2c1=O)c1ccncc1,58% (active),-12.6,54
CCC(C)NC(=O)C1c2ccccc2C(=O)N1Cc1ccccc1 (centres undefined),102% (inactive),0.2,102
NCC1OC(OC2C(N)CC(N)C(O)C2O[C@@H]2O[C@H](CO)[C@H](O)C2O)C(N)C(O)C1O (some centres undefined),99% (inactive),-0.1,103
CC1CC(C)CN(C(=O)COC(=O)c2ccc(C#N)cc2)C1 (centres undefined),101% (inactive),-0.2,102
Cc1ccc(-n2c(=O)c3cccnc3n2CC(=O)Nc2ccccc2C(F)(F)F)cc1C,110% (inactive),0.2,105
COc1ccc(-c2csc(=Nc3ccccc3)n2C)cc1,105% (inactive),0.5,102
C=CCn1ccc2c(OCC(=O)c3ccccc3)cccc2c1=O,104% (inactive),0.6,101
N#CC(=C1C(=O)c2ccccc2C1=O)c1nc2ccccc2[nH]1,80% (active),-2.3,88
O=C(c1ccccc1)N1CCN(c2cccc(Cl)c2)CC1,100% (inactive),-0.3,95
